Assay outcomes (PubChem)
Compounds with a hit are over-represented: about 3.7% of the library has one in this group of screens.
TbPYK inhibitor: blocks Trypanosoma brucei pyruvate kinase. 410,000 tested, 0.12% active. Q57TT1. TbPYK enzyme, Kinase-Glo Plus ATP luminescence, 45 min. Potency, µM (doses to about 76.8 µM), for inactives: top-dose activity, negative = inhibition, most hits filed as inhibitors; note: nearly all actives have a fitted effect of over 50% in size
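In this concentration-response screen, enzyme-free wells defined baseline while DMSO plates tracked drift. Each reaction combined TbPYK, substrate, compound and 130 uM ADP for 45 min at room temperature. Kinase-Glo Plus luminescence gave the signal.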
FMDV antiviral: blocks foot and mouth disease virus; Potency, µM (titrated, usually from 57.9 µM), for the others: at the highest dose activity change, negative = inhibition, most hits filed as inhibitors; 410,000 tested, 1.2% active; FMDV antiviral cell-based qHTS; calls by dose curve; tested in HEK293T cells; note: read-out not given here; nearly all actives have a fitted effect of over 45% in size
RE007 growth inh: less growth of the S. pombe RE007 Vpr strain; S. pombe RE007 Vpr strain, BacTiter-Glo ATP luminescence, 24 h; Potency, µM (titrated, usually from 92.2 µM), without a hit: at the top dose activity change, negative = less growth, hits mostly inhibitors; 360,000 tested, 0.21% active; AID 651644; active = well fitted falling curve with a large enough effect; inconclusive = small, poorly fitted or top-dose-only effect; inactive = no such curve, though single readings can be large or run the other way; note: nearly all actives have a fitted effect of over 50% in size
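Fission yeast strain RE007, carrying one chromosomally integrated HIV-1 vpr copy, was seeded at OD 0.01 in PMG+AL medium with 23 nL pinned compound. After 24 h at 30 °C and 99% humidity, viability was read by BacTiter-Glo luminescence.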
Sm TGR inh: inhibitors of Schistosoma mansoni thioredoxin glutathione reductase | 360,000 tested, 3% active | Potency, µM (titrated, usually from 114 µM), inactives show at the highest dose activity change, negative = inhibition, usual class: inhibitors | purified TGR, DTNB reduction, TNB absorbance 405 nm | Q962Y6 | AID 485364; note: nearly all actives have a fitted effect of over 60% in size
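First, TGR (20 nM dispensed) and NADPH were mixed with compound. Second, a 15 min room-temperature incubation followed. Third, further NADPH and then DTNB were added to start the reaction. Finally, TNB absorbance was monitored kinetically.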
* marks the source's active call; other numbers are inactive results; ? = inconclusive; . = not tested or not shown; [ ] = remark or other dose. Unless noted, calls come from the whole dose curve; as a rule, active = well fitted curve in the direction sought with a large enough effect; inconclusive = small, poorly fitted or top-dose-only effect, or another doubt; inactive = no such curve, though single readings can be large; an effect the other way counts as inactive or inconclusive. % is set by controls: 0 for no effect and ±100 for the full control effect; potency is the fitted concentration of half-maximal effect.

SMILES	TbPYK inhibitor	FMDV antiviral	RE007 growth inh	Sm TGR inh
CCCNC(=O)Cn1c(=O)cc(C)c2c(C)nn(-c3cccc(F)c3)c21	-2.0%	-12.9%	.	9.8%
CC(/C=N/n1cnnc1)=C\c1ccco1	0.0%	7.5%	-0.6%	35.5µM*
CC(C)Cn1c(N)c(C(=O)CSc2nc3ncc(Cl)cc3[nH]2)c(=O)n(C)c1=O	-12.1%	15.8µM*	-16.8%	3.2%
CCOC(=O)C1CCCN(C2CC(=O)N(c3cccc(C(F)(F)F)c3)C2=O)C1 (configuration not stated)	5.0%	-4.2%	8.91µM*	?
Cc1cccc(C)c1OCC(O)CN1CCC(CN2C(=O)c3cccc4cccc(c34)C2=O)CC1 (configuration not stated)	1.1%	22.4µM*	-31.0%	?
CCOC(=O)/C=C/C(=O)OCC(=O)N1CCN(C(=O)c2ccco2)CC1	-0.8%	?	-4.7%	31.6µM*
CCOc1ccccc1C1CC(=O)Nc2cc3c(cc21)OCCO3 (configuration not stated)	0.0%	17.8µM*	-2.1%	-4.3%
COc1ccc(C2/C=C\CN(S(=O)(=O)c3ccc(C)cc3)[C@H](Cc3ccccc3)C(=O)N2Cc2ccc(F)cc2)cc1 (some centres not stated)	1.6%	-4.0%	0.7%	28.2µM*
COc1cc(/C=C/c2[nH]c(=O)[nH]c(=O)c2[N+](=O)[O-])cc(OC)c1O	-3.5%	-2.4%	7.6%	-34.9%
COc1ccc(NC(=O)CN(C)C(=O)c2cccc(S(=O)(=O)N3CCN(Cc4ccccc4)CC3)c2)cc1	4.3%	?	5.8%	-11.2%
Cc1sc(NC(=S)NC(=O)c2ccco2)c(C#N)c1C	5.6%	-10.3%	8.2%	3.98µM*
CCOC(=O)C1=C(N)OC(C)=C(C#N)C1c1ccco1 (configuration not stated)	-6.1%	-11.3%	-18.5%	-23.0%
O=C(O)C1=C[C@@H](c2ccccc2)C[C@@H](OCc2ccc(CO)cc2)O1	-10.0%	-1.5%	10.0%	?
Cc1nc(N2CCN(C(=O)c3ccco3)CC2)c2c3c(sc2n1)CCC3	-7.2%	?	-17.5%	?
Cc1ncc2c(c1CNC(=O)c1ccccc1F)CCN(C(=O)c1csc(-c3cccs3)n1)C2	.	-8.3%	.	.
CC(CC(=O)N1CCN(c2cccc(Cl)c2)CC1)S(=O)(=O)c1ccc2c(c1)NC(=O)CO2 (configuration not stated)	3.7%	2.82µM*	-10.9%	1.1%
Cc1ccc(C(=O)n2c(N)nc3ccccc32)cc1	-25.0%	10µM*	0.0%	.
CCOC(=O)CSc1nc(N)c(C#N)c(-c2ccc(OC)cc2)c1C#N	0.9%	-15.7%	-3.6%	0.0%
CCc1ccc(NC(=O)C2CCN(S(=O)(=O)c3c(C)noc3/C=C/c3cccs3)CC2)cc1	-1.7%	?	.	6.0%
O=C(C=Cc1ccccc1O)c1ccccc1O	5.0%	?	35.5µM*	.
Cc1ccc2sc(-c3ccc(N)cc3)nc2c1	-8.6%	?	.	0.9%
CCC1(C2CCN(Cc3cccc(Cl)c3)CC2)NC(=O)N(CC2COc3ccccc3O2)C1=O (configuration not stated)	.	-10.5%	.	.
Cc1oc(C)c2c(=O)ccc3c(c12)OC(N)=C(C#N)C3c1ccc(F)cc1 (configuration not stated)	-15.2%	-23.2%	8.4%	17.8µM*
COc1ccc(-c2ccnc(-n3ncc(C(=O)NCc4ccon4)c3C3CC3)n2)cc1F	.	-9.6%	.	.
CC(=O)c1cccc(NC(=O)/C(=C/c2ccco2)NC(=O)c2ccco2)c1	-22.2%	14.5%	0.9%	1.3%
SMILES	TbPYK inhibitor	FMDV antiviral	RE007 growth inh	Sm TGR inh
CCCC1Nc2ccc(C(=O)O)cc2C2C=CCC12 (configuration not stated)	-22.5%	-6.0%	3.5%	39.8µM*
CCC1CCCCN1C(=O)c1sc(-n2nc(C)c(Cc3ccccc3)c2C)nc1C (configuration not stated)	-3.5%	-5.4%	.	7.4%
Cc1oc(-c2ccc(C(=O)NCc3cccc(F)c3)cc2)nc1COc1ccccc1	-11.3%	0.0%	.	0.5%
N#Cc1ccc2c(=O)n(-c3ccccc3)sc2c1	3.16µM*	38.3%	10µM*	.
CC(=O)c1ccc(N2C(=O)C3C4C=CC(CC4)C3C2=O)cc1 (configuration not stated)	7.9%	-0.4%	-2.7%	11.8%
Cc1cc(C(=O)COc2cccnc2[N+](=O)[O-])c(C)n1Cc1cccs1	-13.4%	7.94µM*	-12.0%	4.5%
